# Where “and” joins values, the source holds several entries; their conditions need not be identical. Equal values may be shown once. Records with an inconclusive call do not appear. Entries that show only a call come without a potency. Calls of active or inactive are those of the source. Unless noted, the call rests on the fitted dose curve; in most records, active means well fitted curve in the direction sought with a large enough effect; inconclusive means small, poorly fitted or top-dose-only effect, or another doubt; inactive means no such curve, though single readings can be large; an effect the other way counts as inactive or inconclusive.
# Tests used:
# [1] = qHTS for Inhibitors of ATXN expression: Validation of Cytotoxic Assay (AID 588349); further: potency means the concentration at half of the fitted maximal effect
# Summary of the method: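 Titrated compounds are added to cultured HEK293 cells, which are then held at 37 degrees C for 72 hr; loss of intracellular ATP, measured with CellTiter Glo, indicates toxicity.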
# [2] = qHTS for Inhibitors of ATXN expression: Validation (AID 588378); further: nearly all actives have a fitted effect of over 75% in size; further: potency means the concentration at half of the fitted maximal effect
# Summary of the method: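 HEK293 cells carrying ATXN2-firefly luciferase reporter, treated with compound 24 h at 37 °C. Viability read first by CellTiter-Fluor (405/525 nm), then reporter expression by Bright-Glo luminescence; controls were a known ATXN2 expression inhibitor and a luciferase inhibitor.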
# [3] = target: DNA dC->dU-editing enzyme APOBEC-3G (Homo sapiens) (UniProt Q9HC16); experiment: qHTS for inhibitors of Vif-A3G interactions: Validation (AID 588379)
# DNA dC->dU-editing enzyme APOBEC-3G (Homo sapiens), sequence (Q9HC16 whole entry, looked up): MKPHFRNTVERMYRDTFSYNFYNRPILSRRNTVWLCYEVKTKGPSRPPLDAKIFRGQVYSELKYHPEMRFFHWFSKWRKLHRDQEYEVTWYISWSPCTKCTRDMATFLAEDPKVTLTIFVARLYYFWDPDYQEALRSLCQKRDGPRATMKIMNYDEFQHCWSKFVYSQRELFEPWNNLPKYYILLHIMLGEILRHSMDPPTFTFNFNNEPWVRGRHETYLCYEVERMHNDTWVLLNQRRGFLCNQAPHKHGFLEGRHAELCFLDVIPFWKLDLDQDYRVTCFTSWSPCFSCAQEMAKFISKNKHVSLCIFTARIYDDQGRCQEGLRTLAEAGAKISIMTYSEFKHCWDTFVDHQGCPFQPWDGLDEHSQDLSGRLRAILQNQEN
# Summary of the method: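 Yellow fluorescence (Ex 488, Em 500-530) of Vif-coexpressing HeLa A3G-eYFP cells, scanned by Acumen cytometer, reports blocked A3G degradation. Cells plated at 700/well overnight at 37 deg C before compound addition, then a further overnight compound incubation at 37 deg C.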
# [4] = target: Estrogen receptor (Homo sapiens) (UniProt P03372); experiment: qHTS assay for small molecule antagonists of estrogen receptor alpha signaling (AID 588513; active means well fitted curve in the direction sought with a large enough effect in the signal ratio, with a control signal flat, not every such curve was filed as active; the % refers to the signal ratio)
# Estrogen receptor (Homo sapiens), sequence (P03372 whole entry, looked up): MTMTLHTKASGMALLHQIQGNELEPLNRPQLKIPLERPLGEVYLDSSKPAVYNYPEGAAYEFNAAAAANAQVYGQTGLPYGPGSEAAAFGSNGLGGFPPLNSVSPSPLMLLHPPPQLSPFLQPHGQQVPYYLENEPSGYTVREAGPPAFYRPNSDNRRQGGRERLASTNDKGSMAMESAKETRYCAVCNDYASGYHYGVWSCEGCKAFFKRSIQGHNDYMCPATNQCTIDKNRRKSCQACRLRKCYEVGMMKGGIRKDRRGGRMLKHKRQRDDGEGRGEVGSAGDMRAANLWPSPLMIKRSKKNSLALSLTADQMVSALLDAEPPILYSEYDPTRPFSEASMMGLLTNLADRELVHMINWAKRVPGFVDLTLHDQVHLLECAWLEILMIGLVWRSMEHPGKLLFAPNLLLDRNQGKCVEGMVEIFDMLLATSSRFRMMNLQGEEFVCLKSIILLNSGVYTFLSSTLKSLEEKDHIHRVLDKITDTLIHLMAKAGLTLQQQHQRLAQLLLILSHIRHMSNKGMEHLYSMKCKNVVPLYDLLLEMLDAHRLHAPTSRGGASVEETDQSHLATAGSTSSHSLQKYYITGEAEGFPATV
# Summary of the method: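 ER-alpha-UAS-bla GripTite HEK 293 cells in 2% charcoal/dextran-treated FBS medium; compounds titrated (1:2, duplicate), then stimulated with 0.5 nM 17-beta-estradiol for 18 h at 37C. CCF4 beta-lactamase fluorescence; Hill-fit IC50 and efficacy.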
# [5] = target: Estrogen receptor (Homo sapiens) (UniProt P03372); experiment: qHTS assay for small molecule agonists of estrogen receptor alpha signaling (AID 588514; calls by dose curve; further: nearly all actives have a fitted effect of over 70% in size)
# Summary of the method: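 Efficacy is expressed against 20 nM 17-beta-estradiol (100%) and DMSO basal (0%); EC50 from Hill equation. Assay: beta-lactamase reporter in ER-alpha-UAS-bla HEK 293 cells, 18 h compound incubation, CCF4 detection.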
# [6] = target: Bile acid receptor (Homo sapiens) (UniProt Q96RI1); experiment: qHTS assay for small molecule antagonists of farnesoid X receptor signaling (AID 588526; calls by dose curve)
# Bile acid receptor (Homo sapiens), sequence (Q96RI1 whole entry, looked up): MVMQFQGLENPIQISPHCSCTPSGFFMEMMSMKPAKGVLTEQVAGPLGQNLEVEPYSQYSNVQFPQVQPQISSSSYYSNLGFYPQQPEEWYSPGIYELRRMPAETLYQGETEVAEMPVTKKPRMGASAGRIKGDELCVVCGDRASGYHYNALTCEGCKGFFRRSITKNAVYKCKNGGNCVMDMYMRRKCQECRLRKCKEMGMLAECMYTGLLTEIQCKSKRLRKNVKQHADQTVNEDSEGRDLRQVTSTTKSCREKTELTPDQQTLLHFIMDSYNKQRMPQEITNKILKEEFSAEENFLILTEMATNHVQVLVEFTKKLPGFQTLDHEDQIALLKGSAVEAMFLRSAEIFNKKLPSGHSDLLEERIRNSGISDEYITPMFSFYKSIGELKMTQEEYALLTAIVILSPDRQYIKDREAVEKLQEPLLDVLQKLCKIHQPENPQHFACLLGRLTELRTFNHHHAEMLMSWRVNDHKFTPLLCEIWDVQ
# Summary of the method: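 Antagonist mode: titrated compounds tested against chenodeoxycholic acid stimulation (normalized to 50 uM CDCA and DMSO) in GeneBLAzer HEK293T cells for 16 h. Beta-lactamase read by CCF4 fluorescence; IC50 from Hill fits.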
# [7] = target: Bile acid receptor (Homo sapiens) (UniProt Q96RI1); experiment: qHTS assay for small molecule agonists of farnesoid X receptor signaling (AID 588527; calls by dose curve; further: series mostly up to about 77 µM); settings: HEK293T FXR-UAS-bla, beta-lactamase ratio, 16 h; stronger effect = higher value
# Summary of the method: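 Read-out: beta-lactamase reporter fluorescence with CCF4 substrate in GeneBLAzer FXR-UAS-bla HEK293T cells, after 16 h compound exposure at 37 C. Response scaled between DMSO basal (0%) and chenodeoxycholic acid at 100 uM (100%).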
# [8] = target: Glucocorticoid receptor (Homo sapiens) (UniProt P04150); experiment: qHTS assay for small molecule agonists of glucocorticoid receptor signaling (AID 588532; active means well fitted curve in the direction sought with a large enough effect in the signal ratio, with a control signal flat; the % refers to the signal ratio); settings: HeLa MMTV-bla, beta-lactamase ratio, agonist, 18 h; stronger effect = higher value; percent of dexamethasone control, DMSO zero
# Glucocorticoid receptor (Homo sapiens), sequence (P04150 whole entry, looked up): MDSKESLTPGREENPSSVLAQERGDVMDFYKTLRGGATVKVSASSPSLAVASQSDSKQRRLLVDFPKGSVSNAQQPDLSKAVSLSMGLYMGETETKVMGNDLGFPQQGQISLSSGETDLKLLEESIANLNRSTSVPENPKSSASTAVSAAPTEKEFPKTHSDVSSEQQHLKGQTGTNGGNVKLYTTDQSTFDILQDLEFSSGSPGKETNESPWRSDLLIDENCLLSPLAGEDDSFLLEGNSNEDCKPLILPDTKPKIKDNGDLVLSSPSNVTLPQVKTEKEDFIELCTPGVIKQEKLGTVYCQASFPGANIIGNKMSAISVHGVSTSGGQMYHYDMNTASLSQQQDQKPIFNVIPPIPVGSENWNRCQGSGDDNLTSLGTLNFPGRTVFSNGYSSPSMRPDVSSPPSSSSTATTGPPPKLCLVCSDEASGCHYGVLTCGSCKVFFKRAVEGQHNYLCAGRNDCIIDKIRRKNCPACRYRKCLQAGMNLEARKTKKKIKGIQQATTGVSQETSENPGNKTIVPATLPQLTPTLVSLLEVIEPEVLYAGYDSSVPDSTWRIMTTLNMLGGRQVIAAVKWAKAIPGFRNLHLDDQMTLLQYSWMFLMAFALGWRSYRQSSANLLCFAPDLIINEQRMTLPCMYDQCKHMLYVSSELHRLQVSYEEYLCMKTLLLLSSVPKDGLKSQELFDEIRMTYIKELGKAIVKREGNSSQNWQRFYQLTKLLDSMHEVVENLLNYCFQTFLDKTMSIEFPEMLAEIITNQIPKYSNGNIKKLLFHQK
# Summary of the method: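 MMTV-bla HeLa beta-lactamase reporter cells in 1% charcoal/dextran FBS medium, compounds up to 92 uM for 18 h at 37 C, CCF4 readout; normalized to 0.1 uM dexamethasone (100%), EC50 and efficacy from Hill fits.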
# [9] = target: Glucocorticoid receptor (Homo sapiens) (UniProt P04150); experiment: qHTS assay for small molecule antagonists of glucocorticoid receptor signaling (AID 588533; active means well fitted inhibition curve with a large enough effect in the signal ratio, with a control signal flat, not every such curve was filed as active; the % refers to the signal ratio)
# Summary of the method: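 Antagonist-mode qHTS: compound titrations added to GRE-bla HeLa cells, then dexamethasone 2 nM final; 18 h, 37 C. CCF4 FRET fluorescence normalized to dexamethasone and DMSO; IC50 from Hill fit.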
# [10] = target: Peroxisome proliferator-activated receptor delta (Homo sapiens) (UniProt Q03181); experiment: qHTS assay for small molecule agonists of peroxisome proliferator-activated receptor delta signaling (AID 588534; calls by dose curve)
# Peroxisome proliferator-activated receptor delta (Homo sapiens), sequence (Q03181 whole entry, looked up): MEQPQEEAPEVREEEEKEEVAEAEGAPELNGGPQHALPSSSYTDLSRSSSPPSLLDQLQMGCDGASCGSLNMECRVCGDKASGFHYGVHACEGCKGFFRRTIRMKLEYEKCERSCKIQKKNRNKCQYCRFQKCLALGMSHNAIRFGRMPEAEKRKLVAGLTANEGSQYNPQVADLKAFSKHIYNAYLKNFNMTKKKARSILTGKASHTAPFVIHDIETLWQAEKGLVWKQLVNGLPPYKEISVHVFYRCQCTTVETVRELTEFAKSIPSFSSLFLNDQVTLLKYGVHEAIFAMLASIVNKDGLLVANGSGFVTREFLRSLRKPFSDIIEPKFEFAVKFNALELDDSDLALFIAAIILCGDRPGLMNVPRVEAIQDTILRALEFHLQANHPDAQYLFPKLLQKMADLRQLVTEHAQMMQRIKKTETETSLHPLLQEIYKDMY
# Summary of the method: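 Agonist-mode qHTS; reporter cells, 5 hrs 37 C pre-incubation; compound titration, 18 hrs 37 C; CCF4 dye, 2 hrs RT; fluorescence read. EC50/efficacy via Hill fit.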
# [11] = qHTS assay for small molecule antagonists of peroxisome proliferator-activated receptor delta signaling (AID 588535; active means well fitted inhibition curve with a large enough effect in the signal ratio, with a control signal flat, not every such curve was filed as active; the % refers to the signal ratio;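 on max response: cells co-treated with a PPAR-delta agonist as stimulator during compound exposure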); settings: HEK293T PPARd-UAS-bla, beta-lactamase FRET ratio, 18 h; 460 nm channel
# Summary of the method: (§1)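 Fluorescence from CCF4-loaded GeneBLAzer PPAR-delta-UAS-bla HEK293T cells (2 hrs RT loading) quantified reporter inhibition after an 18 hr, 37 C compound exposure across a titration.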
# [12] = target: Peroxisome proliferator-activated receptor delta (Homo sapiens) (UniProt Q03181); experiment: as above
# Summary of the method: as §1
# [13] = target: Vitamin D3 receptor (Homo sapiens) (UniProt P11473); experiment: qHTS assay for small molecule antagonists of vitamin D receptor signaling (AID 588541; calls by dose curve;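 further: receptor activated by calcitriol during compound treatment; series mostly up to about 77 µM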)
# Vitamin D3 receptor (Homo sapiens), sequence (P11473 whole entry, looked up): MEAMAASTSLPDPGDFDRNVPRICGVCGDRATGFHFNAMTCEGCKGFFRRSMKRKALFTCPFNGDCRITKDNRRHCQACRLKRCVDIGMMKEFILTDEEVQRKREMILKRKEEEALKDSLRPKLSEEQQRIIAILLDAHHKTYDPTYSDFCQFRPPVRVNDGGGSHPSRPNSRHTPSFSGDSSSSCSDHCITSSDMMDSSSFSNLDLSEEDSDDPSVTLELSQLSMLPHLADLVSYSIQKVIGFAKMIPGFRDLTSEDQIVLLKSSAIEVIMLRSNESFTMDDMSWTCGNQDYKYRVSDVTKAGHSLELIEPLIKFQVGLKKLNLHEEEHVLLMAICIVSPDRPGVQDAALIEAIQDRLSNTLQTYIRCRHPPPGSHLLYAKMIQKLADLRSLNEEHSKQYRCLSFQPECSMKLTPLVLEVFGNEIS
# Summary of the method: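 VDR-UAS-bla HEK293T cells in 2% charcoal-stripped FBS were stimulated with 1-alpha,25-dihydroxyvitamin D3 (3 nM final) plus compound for 16 h at 37 C. The beta-lactamase CCF4 readout was normalized to 50 nM agonist and DMSO, and Hill fits gave IC50.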
# [14] = target: Vitamin D3 receptor (Homo sapiens) (UniProt P11473); experiment: qHTS assay for small molecule agonists of vitamin D receptor signaling (AID 588543; calls by dose curve)
# Summary of the method: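 VDR-UAS-bla HEK293T cells, 2000/well, 2% charcoal-stripped FBS; compound titration 16 h at 37 C; CCF4 beta-lactamase ratio read. Normalized to 50 nM 1-alpha,25-dihydroxyvitamin D3 (100%) and DMSO; Hill fit gives EC50, efficacy.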
# [15] = qHTS assay for small molecule agonists of retinoid X receptor alpha signaling (AID 588544; calls by dose curve); settings: HEK293T RXRa-UAS-bla, beta-lactamase reporter, 18 h; 530 nm emission
# [16] = target: Retinoic acid receptor RXR-alpha (Homo sapiens) (UniProt P19793); experiment: as above
# Retinoic acid receptor RXR-alpha (Homo sapiens), sequence (P19793 whole entry, looked up): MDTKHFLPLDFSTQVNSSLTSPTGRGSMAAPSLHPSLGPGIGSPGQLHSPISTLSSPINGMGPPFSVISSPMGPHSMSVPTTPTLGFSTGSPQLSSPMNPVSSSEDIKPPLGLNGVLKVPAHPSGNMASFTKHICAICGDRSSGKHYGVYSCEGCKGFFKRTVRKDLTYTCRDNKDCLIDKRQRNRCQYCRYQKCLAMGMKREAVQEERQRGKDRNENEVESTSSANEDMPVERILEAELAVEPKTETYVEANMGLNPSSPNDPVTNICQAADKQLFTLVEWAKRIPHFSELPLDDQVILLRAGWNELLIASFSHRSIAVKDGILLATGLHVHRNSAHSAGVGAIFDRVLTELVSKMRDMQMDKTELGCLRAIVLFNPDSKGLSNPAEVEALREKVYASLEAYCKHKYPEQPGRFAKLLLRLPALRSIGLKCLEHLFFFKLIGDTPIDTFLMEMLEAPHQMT
# [17] = target: Peroxisome proliferator-activated receptor gamma (Homo sapiens) (UniProt P37231); experiment: qHTS assay for small molecule agonists of peroxisome proliferator-activated receptor gamma signaling (AID 588536; active means well fitted curve in the direction sought with a large enough effect in the signal ratio, with a control signal flat, not every such curve was filed as active; the % refers to the signal ratio)
# Peroxisome proliferator-activated receptor gamma (Homo sapiens), sequence (P37231 whole entry, looked up): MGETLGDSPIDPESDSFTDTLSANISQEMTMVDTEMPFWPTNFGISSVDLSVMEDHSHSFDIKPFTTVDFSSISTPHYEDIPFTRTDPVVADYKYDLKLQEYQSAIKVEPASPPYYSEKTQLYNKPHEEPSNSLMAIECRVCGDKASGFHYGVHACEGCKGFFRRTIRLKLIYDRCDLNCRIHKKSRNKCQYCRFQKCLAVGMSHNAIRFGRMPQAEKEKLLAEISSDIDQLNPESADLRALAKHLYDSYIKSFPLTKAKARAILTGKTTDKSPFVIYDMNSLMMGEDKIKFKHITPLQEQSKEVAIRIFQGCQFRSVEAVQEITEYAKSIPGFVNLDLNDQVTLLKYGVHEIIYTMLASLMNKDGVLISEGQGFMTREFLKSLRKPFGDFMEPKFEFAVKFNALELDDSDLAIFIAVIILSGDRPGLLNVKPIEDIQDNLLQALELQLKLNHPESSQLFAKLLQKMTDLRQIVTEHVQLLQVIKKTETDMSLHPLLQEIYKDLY
# Summary of the method: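 Beta-lactamase reporter read-out: CCF4 fluorescence (ex 405, em 460/530 nm) after 2 h at RT. HEK293 GeneBLAzer cells were treated for 16 h at 37 C. Hill fits gave EC50 and efficacy versus 2 uM rosiglitazone (100%) and DMSO (0%).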
# [18] = target: Peroxisome proliferator-activated receptor gamma (Homo sapiens) (UniProt P37231); experiment: qHTS assay for small molecule antagonists of peroxisome proliferator-activated receptor gamma signaling (AID 588537; active means well fitted inhibition curve with a large enough effect in the signal ratio, with a control signal flat, not every such curve was filed as active; the % refers to the signal ratio; further: potency means the concentration at half of the fitted maximal effect)
# Summary of the method: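 Fluorescence at 460 and 530 nm (405 nm excitation) reported beta-lactamase cleavage of CCF4 after 2 h room-temperature loading. HEK293 reporter cells in 1% charcoal/dextran-treated FBS had received compound and rosiglitazone for 16 h.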
# [19] = target: Androgen receptor (Homo sapiens) (UniProt P10275); experiment: qHTS assay for small molecule agonists of androgen receptor signaling (AID 588515; active means well fitted curve in the direction sought with a large enough effect in the signal ratio, with a control signal flat; the % refers to the signal ratio); settings: AR-UAS-bla HEK293, beta-lactamase ratio, agonist 16 h; stronger effect = higher value
# Androgen receptor (Homo sapiens), sequence (P10275 whole entry, looked up): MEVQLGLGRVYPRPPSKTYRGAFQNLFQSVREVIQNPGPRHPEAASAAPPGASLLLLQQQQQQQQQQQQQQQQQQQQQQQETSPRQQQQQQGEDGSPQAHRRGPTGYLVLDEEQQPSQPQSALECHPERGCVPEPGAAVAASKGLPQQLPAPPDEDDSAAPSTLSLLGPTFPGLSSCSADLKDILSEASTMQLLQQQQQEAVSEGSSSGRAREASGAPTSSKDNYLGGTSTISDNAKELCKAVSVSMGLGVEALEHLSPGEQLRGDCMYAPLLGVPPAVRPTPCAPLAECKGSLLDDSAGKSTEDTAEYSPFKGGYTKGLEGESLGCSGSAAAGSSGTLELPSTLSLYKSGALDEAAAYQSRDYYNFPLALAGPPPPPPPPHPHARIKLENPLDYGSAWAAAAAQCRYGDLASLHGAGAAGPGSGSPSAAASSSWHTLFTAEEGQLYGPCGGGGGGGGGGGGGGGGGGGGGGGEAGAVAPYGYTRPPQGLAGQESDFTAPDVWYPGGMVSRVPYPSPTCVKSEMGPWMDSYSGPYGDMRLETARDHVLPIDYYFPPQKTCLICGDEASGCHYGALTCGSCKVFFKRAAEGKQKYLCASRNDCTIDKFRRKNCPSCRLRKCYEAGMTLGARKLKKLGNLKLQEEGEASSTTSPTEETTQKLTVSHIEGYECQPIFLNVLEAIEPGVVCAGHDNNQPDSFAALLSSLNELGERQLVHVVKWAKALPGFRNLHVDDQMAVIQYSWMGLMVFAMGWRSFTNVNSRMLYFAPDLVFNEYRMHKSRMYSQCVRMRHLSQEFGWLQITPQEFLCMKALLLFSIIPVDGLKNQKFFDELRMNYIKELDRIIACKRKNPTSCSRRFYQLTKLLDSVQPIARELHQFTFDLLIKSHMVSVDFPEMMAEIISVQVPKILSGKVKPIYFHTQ
# Summary of the method: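 Stimulation of an AR-responsive β-lactamase reporter in GripTite HEK293 cells was measured after 16 h compound exposure at 37 °C, via CCF4 fluorescence after 2 h RT. EC50 from Hill fits, normalized to R1881 at 30 nM.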
# [20] = target: Androgen receptor (Homo sapiens) (UniProt P10275); experiment: qHTS assay for small molecule antagonists of androgen receptor signaling (AID 588516; active means well fitted curve in the direction sought with a large enough effect in the signal ratio, with a control signal flat, not every such curve was filed as active; the % refers to the signal ratio)
# Summary of the method: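 AR-UAS-bla GripTite HEK 293 cells (2000/well) treated with compound titrations plus 10 nM R1881 for 16 h at 37C. Beta-lactamase read by CCF4 FRET (460/530 nm); IC50 from Hill fits, normalized to R1881 and DMSO control wells.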
structure (smiles),measurement,setting,value
NCC1(CC(=O)O)CCCCC1,Potency,[1],inactive
same,Potency,[2],inactive
same,outcome,[3],inactive
CNCC(O)c1ccc(O)cc1 (centres undefined),Potency,[1],inactive
same,Potency,[2],inactive
same,outcome,[4],inactive
same,Potency,[5],inactive
same,Potency,[6],inactive
same,activation,[7],-1.79% (inactive)
same,activation,[8],9.17% (inactive)
same,Potency,[9],inactive
same,outcome,[10],inactive
same,max response,[11],-16.7%
same,outcome,[12],inactive
same,outcome,[13],inactive
same,outcome,[14],inactive
same,max response,[15],4.18%
same,Potency,[16],inactive
CC[C@@H](CO)NC(=O)[C@@H]1C=C2c3cccc4c3c(cn4C)C[C@H]2N(C)C1,Potency,[2],inactive
c1ccc(C2CC2)c(OCC2=NCCN2)c1,Potency,[1],inactive
same,Potency,[2],inactive
same,outcome,[3],inactive
NN=C(N)N,Potency,[1],inactive
same,Potency,[2],inactive
same,outcome,[3],inactive
C[C@@H]1O[C@@H](O[C@H]2C[C@@H](O)[C@]3(CO)[C@H]4[C@H](O)C[C@]5(C)[C@@H](C6=CC(=O)OC6)CC[C@]5(O)[C@@H]4CC[C@]3(O)C2)[C@H](O)[C@H](O)[C@H]1O,Potency,[2],inactive
NCC(O)c1ccc(O)cc1 (centres undefined),Potency,[1],inactive
same,Potency,[2],inactive
same,outcome,[17],inactive
same,outcome,[13],inactive
same,outcome,[14],inactive
same,max response,[15],14.7%
same,Potency,[16],inactive
Fc1ccc(C(OCCN2CCN(CCCc3ccccc3)CC2)c2ccc(F)cc2)cc1,Potency,[1],35.5 µM (active)
same,Potency,[2],20 µM (active)
same,outcome,[3],inactive
CC(C)=CCOc1c2occc2cc2ccc(=O)oc12,Potency,[1],inactive
same,Potency,[2],inactive
c1ccc2c(c1)OCC(C1=NCCN1)O2 (centres undefined),Potency,[1],22.4 µM (active)
CCC1(C2=NCCN2)Cc2ccccc2O1 (centres undefined),Potency,[1],inactive
same,Potency,[2],inactive
CCCN1CCC[C@@H]2Cc3nc(N)ncc3C[C@H]21,Potency,[1],inactive
same,Potency,[2],inactive
O=c1[nH]c2ccccc2n1C1CCN(CCCC(c2ccc(F)cc2)c2ccc(F)cc2)CC1,Potency,[1],inactive
same,Potency,[2],inactive
same,outcome,[3],inactive
same,Potency,[5],inactive
same,activation,[7],-1.92% (inactive)
same,activation,[8],4.7% (inactive)
same,Potency,[9],inactive
O=C1NCN(c2ccccc2)C12CCN(CC1COc3ccccc3O1)CC2 (centres undefined),Potency,[1],inactive
same,Potency,[2],inactive
Cc1ncc(CNC(=O)N(CCCl)N=O)c(N)n1,Potency,[1],inactive
same,Potency,[2],inactive
CCCC(C)(COC(N)=O)COC(=O)NC(C)C (centres undefined),Potency,[1],inactive
same,Potency,[2],inactive
same,outcome,[4],inactive
same,Potency,[5],inactive
same,outcome,[17],inactive
same,Potency,[18],inactive
same,outcome,[13],inactive
same,outcome,[14],inactive
same,max response,[15],-3.14% and 6.33%
same,Potency,[16],inactive
CCCN1CCC[C@@H]2Cc3[nH]ncc3C[C@H]21,Potency,[1],inactive
same,Potency,[2],inactive
same,outcome,[3],inactive
CC[C@@H](CO)NC(=O)[C@@H]1C=C2c3cccc4[nH]cc(c34)C[C@H]2N(C)C1,Potency,[1],inactive
same,Potency,[2],inactive
Cc1cccc(C)c1NC1=NCCCS1,Potency,[1],inactive
same,Potency,[2],inactive
CC(O)(CS(=O)(=O)c1ccc(F)cc1)C(=O)Nc1ccc(C#N)c(C(F)(F)F)c1 (centres undefined),Potency,[1],inactive
same,Potency,[2],inactive
Nc1ccncc1,Potency,[1],inactive
same,Potency,[2],inactive
same,outcome,[3],inactive
same,outcome,[4],inactive
same,Potency,[5],inactive
same,activation,[19],-4.84% (inactive)
same,outcome,[20],inactive
same,outcome,[10],inactive
same,max response,[11],-23%
same,outcome,[12],inactive
same,outcome,[13],inactive
same,outcome,[14],inactive
same,max response,[15],-10.7%
same,Potency,[16],inactive
Cc1c(OCC(F)(F)F)ccnc1CS(=O)c1nc2ccccc2[nH]1 (centres undefined),Potency,[2],inactive
COc1ccccc1N1CCNCC1,Potency,[1],inactive
same,Potency,[2],inactive
COC1(CS(=O)c2ccccc2)CCN(CCc2c[nH]c3ccc(F)cc23)CC1 (centres undefined),outcome,[3],inactive
NCC(CC(=O)O)c1ccc(Cl)cc1 (centres undefined),Potency,[1],inactive
same,Potency,[2],inactive
CC(C)NCC(O)c1ccc(O)c(O)c1 (centres undefined),Potency,[1],inactive
same,outcome,[10],inactive
Cc1cc2c(C(C)C)c(O)c(O)c(C=O)c2c(O)c1-c1c(C)cc2c(C(C)C)c(O)c(O)c(C=O)c2c1O,Potency,[1],10 µM (active)
same,Potency,[2],7.08 µM (active)
Clc1cccc(N2CCNCC2)c1,outcome,[3],inactive
N#CC(C#N)=Cc1ccc(O)c(O)c1,Potency,[1],inactive
same,Potency,[2],inactive
same,outcome,[3],inactive
COc1ccc(C(CN(C)C)C2(O)CCCCC2)cc1 (centres undefined),Potency,[1],inactive
same,Potency,[2],inactive
C#CCN(C)[C@H](C)Cc1ccccc1,outcome,[3],inactive
CNCCC(Oc1ccc(C(F)(F)F)cc1)c1ccccc1 (centres undefined),Potency,[1],28.2 µM (active)
same,Potency,[2],14.1 µM (active)
CC(=O)[C@H]1CC[C@H]2[C@@H]3CC[C@H]4C[C@H](O)CC[C@]4(C)[C@H]3C(=O)C[C@]12C,Potency,[1],inactive
same,Potency,[2],inactive
CC(=O)[C@H]1CC[C@H]2[C@@H]3CC[C@H]4C[C@](C)(O)CC[C@]4(C)[C@H]3CC[C@]12C,Potency,[1],inactive
same,Potency,[2],inactive
Cc1ccc(S(=O)(=O)N[C@@H](CCCCN)C(=O)CCl)cc1,Potency,[2],inactive
Cc1cccc(C)c1NC(=O)CN1CCCC1=O,Potency,[1],inactive
same,Potency,[2],inactive
C=C(C)[C@H]1Cc2c(ccc3c2O[C@@H]2COc4cc(OC)c(OC)cc4[C@@H]2C3=O)O1,outcome,[3],inactive
same,activation,[7],-1.33% (inactive)
same,activation,[8],-11.8% (inactive)
same,Potency,[18],44.7 µM (active)
Cc1cn([C@H]2C=C[C@@H](CO)O2)c(=O)[nH]c1=O,activation,[7],-2.48% (inactive) and 1.31% (inactive) and -0.393% (inactive)
same,outcome,[10],inactive
